GSIS activator: GLuc luminescence reporter in INS-1E cells, primary screen for activators of glucose-dependent secretion of insulin. INS-1E GLuc reporter insulin secretion, 2-3 h. activation, % at 16.6 µM. 0.61% of 370,000 active. AID 743287;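 active = lowest replicate activation of at least 40%, so every replicate reaches that level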
MLL AF4-AF9 inh: inhibitors of human MLL-AF4/AF9 interaction; AlphaScreen, biotin-AF4 peptide binding to FLAG-AF9; inhibition, % at 10 µM; 0.47% of 350,000 active; AID 651704;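 active = every replicate reaching a set inhibition limit, whatever the replicate mean, cut at about 25% in these data; inconclusive = mean inhibition reaches that limit but some replicates miss it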
RAD54 inh: RAD54 (human) branch migration inhibition. Q92698. AID 602329. inhibition, % at 10.4 µM. 0.14% of 360,000 active. RAD54 Holliday junction branch migration, FAM/BHQ fluorescence;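 active = mean normalized replicate activity at least 40 and at least half of replicates scoring 40 or more; inconclusive = only one of the two criteria met; inactive = mean below 40 and under half of replicates reaching 40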;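 also: inhibitors cause a drop in the FAM fluorescence signal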
Target sequence (Q92698 whole entry, looked up): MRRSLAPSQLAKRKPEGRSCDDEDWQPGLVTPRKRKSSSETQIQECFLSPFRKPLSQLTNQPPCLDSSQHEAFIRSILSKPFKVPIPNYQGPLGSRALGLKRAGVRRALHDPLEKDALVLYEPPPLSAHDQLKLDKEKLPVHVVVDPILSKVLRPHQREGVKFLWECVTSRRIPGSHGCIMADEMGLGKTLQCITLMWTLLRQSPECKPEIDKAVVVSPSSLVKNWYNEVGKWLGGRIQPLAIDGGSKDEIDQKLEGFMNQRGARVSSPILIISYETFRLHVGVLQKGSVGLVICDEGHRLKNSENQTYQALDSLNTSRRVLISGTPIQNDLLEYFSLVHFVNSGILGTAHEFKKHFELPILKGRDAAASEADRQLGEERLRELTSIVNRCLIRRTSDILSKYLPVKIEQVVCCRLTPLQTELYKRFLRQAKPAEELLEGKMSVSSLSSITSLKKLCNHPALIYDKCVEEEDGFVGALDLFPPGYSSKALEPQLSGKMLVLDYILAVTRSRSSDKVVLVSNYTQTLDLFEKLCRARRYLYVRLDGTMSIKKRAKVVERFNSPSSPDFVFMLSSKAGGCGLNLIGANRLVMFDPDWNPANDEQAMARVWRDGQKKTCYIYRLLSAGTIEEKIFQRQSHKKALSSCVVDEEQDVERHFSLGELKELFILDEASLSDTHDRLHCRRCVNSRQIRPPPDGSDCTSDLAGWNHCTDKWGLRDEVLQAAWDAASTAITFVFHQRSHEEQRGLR
RAD52 inh: inhibitors of human RAD52 DNA annealing. AID 651710. recombinant RAD52 DNA annealing, FRET fluorescence. inhibition, % at 18.7 µM. P43351. 0.46% of 360,000 active;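 active = every replicate showing at least 50% inhibition; inconclusive = mean inhibition at least 50% but not in every replicate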
DENV2 CPE rescue: DENV2-induced cell death inhibition. DENV2-infected cells, cytopathic effect rescue, plate reader. CPE inhibition, % at 9.99 µM. 1.7% of 350,000 active. AID 651640; in the data active = CPE inhibition above about 20%, passing the limit was not always enough; inconclusive = no clear call, values can overlap the other calls; tested in BHK-21 cells
dFosB activator: activators of mouse delta FosB homodimer. purified delta FosB, TAMRA-CDK5 oligo fluorescence polarization; percent of positive-control signal above neutral wells. 0.99% of 340,000 active. P13346. activation, % at 25 µM. AID 493131;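 active = mean activation above about 17%, with every replicate also reaching it, limit read from the data, passing the limit was not always enough; inconclusive = only one of the two conditions met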
AlphaScreen intf: AlphaScreen signal interference counter-screen hit; shares compounds with MLL AF4-AF9 inh; signal luminescence; AC50, µM (doses to about 12 µM); 45% of 530 active; AID 720494; cut-off not given, nearly all actives have AC50 up to about 14 µM
Each line names hits and unclear results; the compound was inactive in the other large screens (follow-up assays come after a bar, where shown); ! = a repeat was not active. Most compounds without a hit are left out; they make up all but 3.1% or so of the library.

COc1ccccc1N(C(C)=O)C1=C(Cl)C(=O)c2ccccc2C1=O	MLL AF4-AF9 inh 28 (no result: GSIS activator, dFosB activator) | AlphaScreen intf 4.4µM
CCC[C@@H](CN1CCC[C@H]1CN1C(N)=NC[C@@H]1Cc1ccccc1)N1C[C@@H](Cc2ccccc2)N(CCc2ccc(Cl)c(Cl)c2)C1=N	MLL AF4-AF9 inh 29.9, RAD52 inh 56.1 | AlphaScreen intf inactive
O=C(CCN1C(=O)/C(=C/c2ccccc2)SC1=S)Nc1cccnc1	none
Oc1cc(-c2ccncc2)cc2cccnc12	MLL AF4-AF9 inh 28.8 | AlphaScreen intf 9.1µM
C[C@@H]1CN([C@@H](C)CO)C(=O)c2cc(-c3cccc(F)c3)cnc2O[C@@H]1CN(C)C(=O)c1cnccn1	none (no result: dFosB activator)
Cc1noc(C)c1S(=O)(=O)Nc1ccc2c(c1)CC(=O)N([C@H](C)CO)C[C@H](C)[C@H](CN(C)Cc1ccccc1)O2	none (no result: dFosB activator)
O=C(O)c1ccccc1OCc1ccccc1Br	none (no result: RAD54 inh)
C[C@H](CO)N1C[C@H](C)[C@H](CN(C)S(=O)(=O)c2cccs2)OCCCC[C@H](C)Oc2ccc(NC(=O)c3ccncc3)cc2C1=O	none (no result: dFosB activator)
C[C@@H]1CN([C@@H](C)CO)C(=O)c2cc(NC(=O)CCCN(C)C)ccc2O[C@@H](C)CCCCO[C@H]1CN(C)Cc1ccncc1	none (no result: dFosB activator)
CCCNC(=O)N1CC2(CCN(C)CC2)c2c(n(C)c3cc(OC)ccc23)[C@@H]1CO	none (no result: MLL AF4-AF9 inh, RAD54 inh, RAD52 inh, DENV2 CPE rescue, dFosB activator)
CN1CCN(C(c2ccc(Cl)cc2)c2cc(Cl)c3cccnc3c2O)CC1 (stereo not drawn)	MLL AF4-AF9 inh 85, DENV2 CPE rescue inconclusive | AlphaScreen intf 2.2µM
C[C@@H]1CN([C@H](C)CO)C(=O)c2cc(NS(=O)(=O)c3ccccc3)ccc2O[C@@H](C)CCCCO[C@H]1CN(C)C(=O)Nc1ccc2c(c1)OCO2	none (no result: dFosB activator)
CNC[C@H](Cc1ccccc1)NC[C@@H](Cc1cccc2ccccc12)NCCc1ccc(C)cc1	MLL AF4-AF9 inh 45, dFosB activator 30 | AlphaScreen intf inactive
NCCc1c(-c2ccccc2)n(-c2ccccc2)c2ccccc12	MLL AF4-AF9 inh 47.4 (no result: RAD54 inh) | AlphaScreen intf 13.8µM
COCC(=O)N(C)C[C@@H]1Oc2cc(C3=CCCC3)ccc2S(=O)(=O)N([C@@H](C)CO)C[C@@H]1C	none (no result: dFosB activator)
Cc1ccc2c(c1)c1c3n2CCCN(Cc2ccccc2)C3CCC1 (stereo not drawn)	MLL AF4-AF9 inh 31.8 | AlphaScreen intf inactive
O=C(NC1Cc2ccccc2C1)[C@@H]1[C@@H](CO)[C@@H]2Cn3c(cccc3=O)[C@H]1N2Cc1ccccc1F	none (no result: RAD52 inh, DENV2 CPE rescue, dFosB activator)
CN=c1scc(-c2cccs2)n1/N=C/c1ccccc1O	MLL AF4-AF9 inh 31 (no result: RAD54 inh) | AlphaScreen intf inactive
Cn1c(SCC(=O)N2c3ccccc3Sc3ccc(Cl)cc32)nnc1-c1ccco1	MLL AF4-AF9 inh inconclusive | AlphaScreen intf inactive
C(=C\c1ccc2ccccc2n1)/c1ccccc1	MLL AF4-AF9 inh inconclusive | AlphaScreen intf inactive
COc1ccc(NC(=O)N[C@@H]2CC[C@@H](CCNC(=O)c3ccccc3F)O[C@@H]2CO)cc1	none (no result: dFosB activator)
COCC(=O)Nc1ccc2c(c1)OC[C@@H](C)N(Cc1cc(-c3ccccc3)on1)C[C@@H](C)[C@H](OC)CN(C)C2=O	none (no result: dFosB activator)
CC(C)NC(=O)N1[C@@H]2CNC[C@H]1C2c1ccc(/C=C/c2ccccc2)cc1 (stereo partly drawn)	none (no result: RAD54 inh, dFosB activator)
C[C@H](CO)N1C[C@H](C)[C@H](CN(C)CC2CCCC2)OCc2cnnn2CCCC1=O	none (no result: dFosB activator)
COc1cccc2sc(N(CCCN(C)C)C(=O)c3ccc(S(=O)(=O)N4CCCc5ccccc54)cc3)nc12	MLL AF4-AF9 inh 36.1 | AlphaScreen intf inactive
COc1ccc(NC(=O)N2CC(=O)N3[C@@H](CO)[C@@H](c4ccc(-c5ccc(C)cc5)cc4)[C@@H]3C2)cc1	none (no result: RAD54 inh, dFosB activator)
COC(=O)C1=CC(C(=O)c2cccs2)=NN(c2ccc(OC)cc2)C1C(=O)OC (stereo not drawn)	MLL AF4-AF9 inh 32 (no result: RAD54 inh) | AlphaScreen intf inactive
N#C[C@@H]1[C@H](c2ccccc2C2=CCCCC2)[C@H](CO)N1C(=O)CN1CCOCC1	none (no result: RAD54 inh, dFosB activator)
O=C(CNCc1ccco1)Nc1ccc(N2CCCCCC2)cc1	MLL AF4-AF9 inh 28.7 (no result: RAD54 inh) | AlphaScreen intf inactive
CCN(CC)CCNc1cccc2sc3ccccc3c(=O)c12	MLL AF4-AF9 inh 28.9, RAD54 inh 89.8 (no result: GSIS activator, dFosB activator) | AlphaScreen intf 2.17µM
CCN(CC)CCOc1ccc(/C(=C(/Cl)c2ccccc2)c2ccccc2)cc1	MLL AF4-AF9 inh 31! | AlphaScreen intf inactive
CCOc1ccc(Nc2ccc([N+](=O)[O-])c3nonc23)cc1	MLL AF4-AF9 inh 28.8 | AlphaScreen intf inactive

Screens (PubChem BioAssay)
